In PubChem BioAssay (NCI):
The panel holds about 83,000 compounds, 20% with a hit somewhere; the sample as a whole holds those more often.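 Assay: single dose, 48 h. Readout: percent growth (0 = no net growth; negative = cell death). Active: <10.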 Unmarked numbers belong to inactive results. Calls of active or inactive are those of the source.

The compounds below were run on OVCAR-4 ovarian (assay: NCI-60 one-dose screen, 48 h (100 = growth as untreated, 0 = no growth, -100 = all killed)). Conditions: 10 µM unless noted.
In the case of `COc1cc(OC)c(S(N)(=O)=O)cc1C(C)=O`, the growth is reported as 102%.
`COc1cccc2c1CN(C(=O)c1ccc(O)c(C(=O)N3Cc4ccc(OCCC[P+](c5ccccc5)(c5ccccc5)c5ccccc5)cc4C3)c1)C2` was tested, and the growth was 84%.
`O=S(=O)(Nc1ccc(I)cc1Cl)c1ccc(-c2cnc(C3CC3)o2)cc1` gave a growth of 67%.
Compound `C=C(C=O)[C@@H]1CC[C@]2(CO)CC[C@]3(C)[C@H](CC[C@@H]4[C@@]5(C)CCCNC(C)(C)[C@@H]5CC[C@]43C)[C@@H]12` has a growth of 87%.
`C=CCn1c(SCC(=O)Nc2ccc(C(=O)/C=C/c3cccc([N+](=O)[O-])c3)cc2)nnc1-c1c[nH]c2ccccc12` was tested, and the growth was 74.9%.
In the case of `CNC(=O)c1c(NC(=O)c2cccc(C(F)(F)F)c2F)sc2c1CCC(=O)C2`, the growth is reported as 8.78% (active).
With `COc1ccc(C2c3sc4c(C)cccc4c3Oc3nc(CC(=O)Nc4ccccc4)[nH]c(=O)c32)cc1` (stereo not drawn) the growth was 65%.
With `COCCNc1ccc2ncc(C#Cc3cncc(C(=O)Nc4ccc(CN5CCN(C)CC5)c(C(F)(F)F)c4)c3)n2n1` the growth was -10.6% (active).
In the case of `CCN1CCN(C(=O)[C@]23CCC(C)(C)C[C@H]2C2=CC[C@@H]4[C@@]5(C)Cc6c([nH]c7ccccc67)C(C)(C)[C@@H]5CC[C@@]4(C)[C@]2(C)CC3)CC1`, the growth is reported as 99.7%.
`CCn1c(SCC(=O)Nc2cccc(C(=O)/C=C/c3ccc(C)cc3)c2)nc2ccccc2c1=O` showed a growth of 80%.
Compound `CN1c2ccccc2Sc2cc(C=C(C#N)C#N)ccc21` has a growth of 105%.
`CN1CCN(Cc2ccc(NC(=O)c3cncc(C#Cc4cnn5cccnc45)c3)cc2C(F)(F)F)CC1` showed a growth of 27.9%.
For `N#Cc1cccc(/C(N)=N/C(N)=N/c2nc3ccccc3s2)c1`, the growth was 91.7%.
With `NS(=O)(=O)c1ccc(Nc2nc(N/N=C/c3c[nH]c4ccccc34)nc(Nc3ccccc3)n2)cc1` the growth was 59.7%.
`N#C/C(=C\c1ccc(-c2ccc(Cl)cc2Cl)o1)c1ccc(F)cc1` was tested, and the growth was 80.4%.
`O=C1/C(=C/C=C/c2ccco2)SC(=S)N1C1CCCCC1` gave a growth of 95.3%.
With `COc1cccc(C(=O)Nc2cccc(C#Cc3cccc4[nH]nc(N)c34)c2)c1` the growth was 67.8%.
`COc1cc(OC)c(S(N)(=O)=O)cc1C(=O)/C=C/c1ccc(Cl)cc1` gave a growth of 49.9%.
`COc1cc2nc(Cl)nc(Nc3cccc(C4=Nc5c(N)nc(N)nc5NC(c5ccc(Br)cc5)C4)c3)c2cc1OC` (stereo not drawn) gave a growth of 103%.
In the case of `CC1=N[C@@H]2CN(C(=O)OC(C)(C)C)C[C@@H]2n2c1cc1ccccc1c2=O`, the growth is reported as 107%.
With `COc1cc(OC)cc(C(=O)Nc2sc3c(c2C(N)=O)CCC(=O)C3)c1` the growth was 9.16% (active).
With `COc1cccc2cc(-c3cc4ccccc4[nH]3)/c(=N\NC(=O)c3ccc(Cl)cc3)oc12` the growth was 9.76% (active).
`c1cn2c(ccc3nc(-c4cn[nH]c4)c4c(c32)CCCC4)n1` showed a growth of 77.9%.
For `COc1cc(-c2nn(C(C)(C)C)cc2-c2ccnc(NCCCNS(=O)(=O)c3ccc(F)cc3)n2)ccc1Cl`, the growth was 54.2%.
With `Clc1nc2ccccc2nc1-c1nnc(C2CCCCC2)o1` the growth was 98%.
`CCCn1cnc2c(c1=N)C(c1ccc(F)cc1)c1sc3c(CC)cccc3c1O2` (stereo not drawn) was tested, and the growth was 26.6%.
`N#Cc1ccccc1Cn1c2nc(=N)c3ccccc3c-2nc2ccccc21` was tested, and the growth was 29.8%.
`COc1cc2nc(Cl)nc(Nc3cccc(C4=Nc5c(N)nc(N)nc5NC(c5ccc(F)cc5)C4)c3)c2cc1OC` (stereo not drawn) was tested, and the growth was 96.6%.
In the case of `CCn1c2ccccc2c2cc(-n3nncc3-c3ccccc3)ccc21`, the growth is reported as 43%.
Work on `CCCn1cnc2c(c1=N)C(c1ccc(Cl)cc1)c1sc3c(CC)cccc3c1O2` (stereo not drawn) yielded a growth of 89.1%.
`Cc1ccc(C2=Nn3c(nnc3-c3ccccc3)SC2)cc1` showed a growth of 67.3%.
`Cc1ccc2sc3c(c2c1)OC(N)=C(C#N)C3c1ccc(Cl)cc1` (stereo not drawn) showed a growth of 91.1%.
`Cc1ccc(NC(=O)N[C@@H](Cc2cc(F)cc(F)c2)C(=O)NC2C(=O)N3C[C@H](O)C[C@H]3C(=O)N3CCCC[C@H]3C(=O)N[C@@H](CO)C(=O)N3C[C@H](C)C[C@H]3C(=O)O[C@H]2C)c(F)c1` (stereo partly drawn) showed a growth of 29.8%.
